Assay outcomes: PubChem BioAssay, National Center for Advancing Translational Sciences (NCATS)
Rows were chosen to be rich in hits. Some 2.4% of all compounds tested hit in one or more screens of this group.
D2 PAM-1 = positive allosteric modulators of human D2 dopamine receptor. DiscoveRx D2 beta-arrestin cells, luminescence, 90 min; 100% = 57 uM dopamine signal. 360,000 compounds, 0.23% hits. AID 624464. potentiation, % (test concentration not listed); in the data active = potentiation above about 50%; inconclusive = mostly about 30% to 49%
Target sequence (P14416 whole entry, looked up): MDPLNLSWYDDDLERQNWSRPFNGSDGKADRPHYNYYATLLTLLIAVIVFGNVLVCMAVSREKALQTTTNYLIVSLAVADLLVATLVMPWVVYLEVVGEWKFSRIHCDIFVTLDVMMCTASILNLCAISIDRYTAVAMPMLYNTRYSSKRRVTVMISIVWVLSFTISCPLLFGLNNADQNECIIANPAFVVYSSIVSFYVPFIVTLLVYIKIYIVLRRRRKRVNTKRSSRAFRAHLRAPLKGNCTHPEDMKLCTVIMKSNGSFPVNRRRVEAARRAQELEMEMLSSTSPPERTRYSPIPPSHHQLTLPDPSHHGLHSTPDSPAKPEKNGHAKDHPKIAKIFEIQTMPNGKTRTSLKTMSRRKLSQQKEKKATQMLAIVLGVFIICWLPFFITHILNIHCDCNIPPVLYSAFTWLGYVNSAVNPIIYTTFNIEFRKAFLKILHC
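PathHunter beta-arrestin assay in DiscoveRx D2 cells. Compounds were added with an EC20 of dopamine (50 nM final) for 90 min at 37 deg C. Luminescence was read 1 h after detection reagent, with 57 uM dopamine as the EC100 control.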
D2 ag-1 = D2 dopamine receptor (human) agonism; P14416; HEK293 T-REx D2 cells, calcium flux agonist mode; activation, % at 2 µM; 340,000 compounds, 0.53% hits;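 active = activation over 3 SD above normal in the single-dose calcium agonist read, cut at about 30% in these data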; note: 0% is about no effect
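Agonism is scored from calcium flux in a force-coupled, inducible HEK293 cell line expressing D2, read kinetically for 180 s after compound addition against dopamine controls.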
D2 antagonist = antagonists of human D2 dopamine receptor; P14416; AID 485344; 340,000 compounds, 2% hits; HEK293 TREx D2 cells, calcium flux, dopamine EC80; inhibition, % at 10 µM; in the data active = inhibition above about 30%; inactive = below that, where a call was filed; note: 0% is about no effect
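Tetracycline-induced HEK293 T-REx cells expressing D2 force-coupled to calcium signalling were dye-loaded, exposed to compound for 180 s, then challenged with an EC80 of dopamine; calcium flux was followed kinetically for a further 180 s.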
D2 ag-2 = activates the human D2 dopamine receptor. P14416. DiscoveRx PathHunter D2 beta-arrestin, luminescence, 90 min; 100% = 57 uM dopamine signal. 360,000 compounds, 0.084% hits. activation, % (concentration not given with the values); in the data active = activation above about 40%; inconclusive = between about 15% and that limit
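Agonist mode: compounds alone added to overnight-plated D2 PathHunter cells for 90 min at 37 C, with 57 uM final dopamine (EC100) defining full response. Beta-arrestin recruitment detected by chemiluminescent reagent, read after 1 h at ambient temperature.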
D2 PAM-2 = positively modulates the human D2 dopamine receptor allosterically; P14416; HEK293 T-REx D2, calcium flux, EC20 dopamine potentiation; potentiation, % at 10 µM; 340,000 compounds, 0.34% hits;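 active = potentiation over 3 SD above the plate norm, cut at about 30% in these data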; note: 0% is about no effect
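Calcium flux readout, no-wash dye, 1 read/s. Inducible HEK293 Trex D2 line, overnight 30 C. Compound alone 180 s (agonist flags), then EC20 dopamine, another 180 s to score potentiation.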
D3 arrestin ag = D3 receptor agonism confirmed, beta-arrestin readout; DiscoveRx D3 beta-arrestin cells, luminescence, 90 min; 2,300 compounds, 4% hits; Potency, µM (highest dose often 76.9 µM), for the others: top-dose activation, usual class: activators; shares compounds with D2 ag-1;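 note: potency is the fitted concentration of half-maximal effect; 100% = dopamine control response; nearly all actives have a fitted effect of over 70% in size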
D2 ag-3 = activates human D2 dopamine receptor in D3 counterscreen; shares compounds with D2 ag-1; Potency, µM (highest dose often 76.9 µM), without a hit: at the top dose activation, usual class: activators; 2,300 compounds, 5.9% hits; DiscoveRx PathHunter D2 beta-arrestin, luminescence, 90 min; response scale: percent relative to full dopamine signal; note: potency is the fitted concentration of half-maximal effect; % of control where 0% means no effect; nearly all actives have a fitted effect of over 70% in size
* = called active by the depositor; ? = inconclusive; · = no result shown; ! = repeats disagree. Unless noted, calls come from the whole dose curve; as a rule, active = well fitted activation curve with a large enough effect; inconclusive = small, poorly fitted or top-dose-only effect; inactive = flat fitted curve, though single readings scatter.

SMILES	D2 PAM-1	D2 ag-1	D2 antagonist	D2 ag-2	D2 PAM-2	D3 arrestin ag	D2 ag-3
Cc1cc(C)c(C#N)c(N2CCN(S(=O)(=O)Cc3ccccc3)CC2)n1	-6	-2	-13	-6	12	·	·
O=C(Cn1ccc2cc(S(=O)(=O)N3CCCCC3)ccc21)NCCc1ccccc1Cl	·	1	·	·	-3	·	·
Cc1ccc2c(CC(=O)NCc3ccccc3)coc2c1C	·	-1	·	·	0	·	·
CC(=O)c1ccc(NC(=O)CN2CCN(c3ccccc3)CC2)cc1	12	83*	37*	?	-23	?	?
CC1COc2ccccc2N1C(=O)c1ccccc1Cl (configuration not stated)	1	41*	23	?	-5	-5%	16%
OC(COCc1ccccc1)CN1CCN(c2ccccc2)CC1 (configuration not stated)	-4	86*	86*	14	-32	?	?
COc1cccc(N2CCN(C(=O)c3cnc4c(-c5ccc(F)cc5)c(C)nn4c3C)CC2)c1	·	1	·	·	10	·	·
CCCN(CCC)CCCNS(=O)(=O)c1cc(Br)cc2c1N(C(C)=O)CC2	-33	59*	26	7	-16	23%	21%
O=C(CSc1nc2ccc(Cl)cc2[nH]1)NCCc1ccc(Cl)cc1	-3	0	2	0	8	·	·
COc1cc(OC)cc(C(=O)NC(C(=O)NCc2ccccn2)C(C)C)c1 (configuration not stated)	-8	1	-4	-3	7	·	·
COCCn1c(CCC(=O)Nc2ccc(OC)c(OC)c2)nc2cccnc21	·	-1	·	·	1	·	·
CC(=O)N1CCN(CC(=O)Nc2sccc2C#N)CC1	0	0	8	-3	14	·	·
CCOCCCNC(=O)NC(C)c1c(-n2cccc2)sc2c1CCN(CC)C2 (configuration not stated)	·	·	·	·	0	·	·
COc1cccc(CNC(=O)Cc2c(C)c3c(cc(C)c4c(C)coc43)oc2=O)c1	·	·	·	·	17	·	·
COC(=O)c1c(-c2ccc(Cl)cc2)noc1N1CCN(c2cccc(OC)c2)CC1	·	0	·	·	11	·	·
Cc1cc(NC(=O)COc2coc(CN3CCN(c4ccccc4)CC3)cc2=O)no1	0	·	·	15	·	3%	25%
CC1CN(C(=O)CNC(=O)Cc2cccc3ccccc23)CC(C)O1 (configuration not stated)	0	1	-22	-2	-11	1%	0%
COc1ccc(NC(=O)N2CCCC(c3ccccc3)C2)cc1 (configuration not stated)	-2	·	·	9	·	18%	21%
COCCCNC(=O)Cn1c(=O)n(-c2ccccc2)c(=O)c2c1c1cc(OC)ccc1n2C	·	1	·	·	-5	·	·
CCC(=O)N1C(Cc2ccccc2)COC1(C)C (configuration not stated)	-4	41*	-3	-3	-18	-8%	-5%
O=C1CCSC2(C(=O)N(Cc3ccc(F)cc3)c3ccccc32)N1c1ccc(Cl)cc1 (configuration not stated)	·	0	·	·	-9	·	·
Cc1ccc(-n2[nH]c(C)c(C=Nc3ccc(S(=O)(=O)Nc4nc(C)cc(C)n4)cc3)c2=O)c(C)c1	12	1	-5	-1	6	·	·
COc1cccc(OC)c1OCC(O)CN1CCN(c2ccccc2F)CC1 (configuration not stated)	-9	78*	86*	?	-22	?	?
CN(CC(=O)NCCN1CCN(c2ccccc2)CC1)S(=O)(=O)c1ccc2c(c1)CCC(=O)N2	-6	82*	75*	1	-22	?	?
CCC(=O)N1CCc2cc(S(=O)(=O)N3CCCCCC3)ccc21	-13	37*	31*	5	-11	-6%	-2%
SMILES	D2 PAM-1	D2 ag-1	D2 antagonist	D2 ag-2	D2 PAM-2	D3 arrestin ag	D2 ag-3
O=C(NNC(=S)NC(=O)c1cccnc1)c1ccc(Cl)cc1	-10	·	·	-3	·	·	·
N#Cc1ccc(NC(=O)CN2CCN(c3ccccn3)CC2)cc1	21	77*	68*	48*	-30	?	40µM*
O=C(CN1CCCC1)Nc1cc(C(F)(F)F)cc(C(F)(F)F)c1	-10	51*	24	3	-21	-17%	19%
CC(=O)Nc1cc(C(=O)NCc2ccc(C)cc2)ccc1Sc1ccc(C)cc1	·	1	·	·	10	·	·
COc1ccc(C(=O)N2CCC(C(=O)N3CCN(c4ccc(OC)cc4)CC3)CC2)cc1	2	1	5	-1	3	·	·
NC(=O)c1ccc(NC(=O)CN2CCN(C(=O)c3ccco3)CC2)cc1	-1	·	·	12	·	?	?
CCOc1ccc(NC(=O)c2cc3cc(C)ccc3n2C)cc1	·	1	·	·	-9	·	·
COCCN=c1scc(-c2cccs2)n1/N=C/c1ccc(O)c(O)c1O	76*	78*	73*	94*	-20	25µM*	7.1µM*
Cc1cccc(C(=O)NCC(=O)OC(C)C(=O)Nc2ccc(Cl)cn2)c1 (configuration not stated)	-19	2	37*	-1	2	·	·
Cc1ccccc1NC(=O)CSc1nc2nccnc2c(=O)n1CCc1c[nH]c2ccccc12	·	1	·	·	-1	·	·
O=C(Nc1ccc(NC(=O)c2ccc([N+](=O)[O-])cc2[N+](=O)[O-])cc1)c1ccco1	?	47*	0	-1	-13	?	13%
COc1cccc(N2CCN(c3ncnc4c3[nH]c3ccccc34)CC2C)c1 (configuration not stated)	·	1	-8	·	8	·	·
O=C(O)COc1ccccc1/C=N/NC(=O)C(O)c1ccccc1 (configuration not stated)	-5	0	-15	-6	1	·	·
CCN1CCN(Cc2ccc(OC)c(OCc3ccccc3)c2)CC1	-15	0	0	-2	-19	·	·
C=CCC(C(=O)Oc1c(C(C)(C)C)cc(C)cc1C(C)(C)C)c1ccccc1 (configuration not stated)	-2	0	-11	-2	1	-7%	-4%
COCCNC(=S)N(CCc1c(C)[nH]c2ccc(Cl)cc12)Cc1cccs1	-1	1	5	1	2	·	·
CC1=C(c2ccc(C)cc2)S(=O)(=O)NC1=NCCCN1CCN(c2ccccc2F)CC1	·	-1	·	·	-6	·	·
